Inconclusive results are not listed. Where a call stands in place of a potency, no number is given. Values without a mark were called inactive. The source made the active and inactive calls. Calls come from the whole dose curve; as a rule, active = well fitted cell-killing curve with a large enough effect in the repeat runs; inconclusive = weak or mixed curves, or effect the other way; inactive = flat fitted curve, though single readings scatter.

This test can be described thus: cAMP Responsive Elements (CRE) small molecule agonists, cell-based qHTS assay: qHTS cell viability counter screen (AID 2060914). Note: nearly all actives have a fitted effect of over 50% in size. As to conditions: CRE-bla HEK293T viability, CellTiter-Glo luminescence, 5 h; series mostly up to 92.4 µM. From the text: National Center for Advancing Translational Sciences [NCATS]
Division of Preclinical Innovation [DPI]
U.S. Environmental Protection Agency [EPA]
National Institutes of Environmental Health Sciences [NIEHS]
National Toxicology Program [NTP]
U.S. Food and Drug Administration [FDA]
CREB (cyclic-AMP Responsive Element Binding Protein) is a cellular transcription factor. It binds to certain DNA sequences called cAMP Responsive Elements (CRE) and regulates the transcription of the genes. […] This cell line can be used to find agonists/antagonists of the cyclic AMP signaling pathway. The activation of the report gene under culture conditions can be detected by fluorescence intensity. This cell line has been used to screen the Tox21 10K compound library to identify agonists that induce oxidative stress. The cytotoxicity of the Tox21 compound library against the CRE-bla cell line was tested in parallel by measuring the cell viability using CellTiter-Glo assay (Promega, Madison, WI) in the same wells.
Tox21 Assay Protocol Summary:
CRE-bla Hek 293T cells were suspended in assay medium (DMEM containing 10% dialyzed FBS, 0.1 mM NEAA, 1 mM sodium pyruvate and 25 mM HEPES) and dispensed at 2,000 cells/5 uL /well into 1536-well black wall/clear bottom plates using a Multidrop Combi (ThermoFisher Scientific, Waltham, MA) dispenser. After the assay plates were incubated at 37 C/5% CO2 for 18 hrs, 23 nL of compounds dissolved in DMSO, positive controls or DMSO only was transferred to the assay plate by a pintool workstation (Kalypsys, San Diego, CA). After the plates were incubated at 37 C/5% CO2 for 3 hrs, 1 uL of LiveBLAzer B/G FRET substrate (Invitrogen, Carlsbad, CA) was added to each well using Bioraptr Flying Reagent Dispenser (FRD, Aurora Discovery, San Diego, CA). The plates were incubated at room temperature for 2 h, then fluorescence intensities were measured using an Envision plate reader (PerkinElmer, Shelton, CT) at Excitation 405nm, Emission 460nm and 530nm. The % activity was determined from the ratio of 460nm/530nm. For cell viability readout that measures cytotoxicity, 4 uL /well of CellTiter-Glo reagent was added into the assay plates using Bioraptr FRD. After 30 min incubation at room temperature, the luminescence intensity in the assay plates was measured using a ViewLux (PerkinElmer, Shelton, CT) plate reader.
As for `O=C(O)[C@@H]1[C@H]2C[C@H]3c4[nH]c5ccccc5c4CCN3C[C@@H]2CC[C@@H]1O`, the Potency entry was “inactive”.
Consider `O=c1[nH]ncc2ccccc12`, for which the Potency result was “inactive”.
Regarding `CCCCCCOC(=O)c1ccccc1O`, the Potency entry was “inactive”.
For the compound `CC1=CC(C)(C)Nc2ccccc21`, the Potency result is “inactive”.
In the case of `O=C(O)c1ccc2cc(C(=O)O)ccc2c1`, the Potency entry was “inactive”.
On the same count and under the same terms, with `N#CCc1ccc(Cl)cc1Cl` the entry was “inactive”; with `CCOC(=O)[C@@](C)(N)Cc1ccc(O)c(O)c1`, “inactive”.
The same measure, in the same setting: with `CCOc1ccccc1OCC1CNCCO1` (stereo not given) the entry was “inactive”; with `CCCCN(CCN(CCCC)C(=O)N1CCOCC1)C(=O)N1CCOCC1`, “inactive”; with `CCCCc1nc(Cl)c(CO)n1Cc1ccc(-c2ccccc2-c2nn[nH]n2)cc1`, “inactive”.
`COc1ccc(CN(CCN(C)C)c2ccccn2)cc1`: the Potency result was “inactive”.
Regarding `CC1(C)S[C@@H]2[C@H](NC(=O)C(C(=O)O)c3ccccc3)C(=O)N2[C@H]1C(=O)O` (stereo not given in full), the Potency result was “inactive”.
With `COc1cc2ncnc(Nc3ccc(F)c(Cl)c3)c2cc1OCCCN1CCOCC1`, the Potency entry is “inactive”.
Consider `O=C(OCCOCCOC(=O)c1ccccc1)c1ccccc1`, for which the Potency entry was “inactive”.
Take `COC(=O)OC`: the Potency entry is “inactive”.
For the compound `OC(CCN1CCCCC1)(c1ccccc1)C1CC2C=CC1C2` (stereo not given), the Potency result is “inactive”.
On the same count and under the same terms, with `CCCCOc1cc(C(=O)NCCN(CC)CC)c2ccccc2n1` the entry was “inactive”; with `CCN1CCc2nc(N)oc2CC1`, “inactive”; with `C[C@H](N)C(=O)N[C@@H](C)C(=O)NC1[C@H]2CN(c3nc4c(cc3F)c(=O)c(C(=O)O)cn4-c3ccc(F)cc3F)C[C@@H]12` (stereo not given in full), “inactive”.
For `COC(=O)c1ccccc1C(=O)c1ccc(OCCN2CCCCC2)cc1`, the Potency entry is “inactive”.
As to `[O-][n+]1ccccc1SSc1cccc[n+]1[O-]`, the activity change, negative = cytotoxicity is -16.6% [at 18.9 µM].
Take `COc1cc(C=C2CCC/C(=C\c3ccc(O)c(OC)c3)C2=O)ccc1O`: the Potency entry was “inactive”.
`CCOc1ccc(NC(=O)CC(C)O)cc1` (stereo not given): the Potency result is “inactive”.
`COc1cc(NC(C)CCCN)c2ncccc2c1` (stereo not given): the Potency entry was “inactive”.
On the same count and under the same terms, in the case of `CCCC(=O)OCc1ccccc1` it was “inactive”.
On to `CC(=O)Oc1cc2c(s1)CCN(C(C(=O)C1CC1)c1ccccc1F)C2` (stereo not given), for which the Potency result is “inactive”.
For `CCCCC1=NC2(CCCC2)C(=O)N1Cc1ccc(-c2ccccc2-c2nn[nH]n2)cc1`, the Potency result was “inactive”.
Consider `CC(O)CC(C)(C)O` (stereo not given), for which the Potency result is “inactive”.
On the same count and under the same terms, with `NS(=O)(=O)O` the entry was “inactive”; with `O=C(O)Cn1c(C(=O)Nc2nc(-c3ccccc3Cl)cs2)cc2ccccc21`, “inactive”; with `O=CCCc1ccccc1`, “inactive”.
`COc1cc2c(cc1OC)-c1cc(=Nc3c(C)cc(C)cc3C)n(C)c(=O)n1CC2`: the Potency result was “inactive”.
`CCCC(C)C(=O)O` (stereo not given): the Potency entry was “inactive”.
Take `CC(C)N1C(=O)c2ccccc2C1=O`: the Potency result is “inactive”.
Take `NC(=O)N1c2ccccc2C=Cc2ccccc21`: the Potency entry is “inactive”.
The same measure, in the same setting: with `C=CC(=O)NC(C)(C)CS(=O)(=O)O` the entry was “inactive”; with `CCOC(=O)C1=C(C)NC(C)=C(C(=O)OCC)C1c1ccccc1/C=C/C(=O)OC(C)(C)C`, “inactive”.
Consider `C=COCCOCCOC=C`, for which the Potency result is “inactive”.
Consider `Cc1cc(C(C#N)c2ccc(Cl)cc2)c(Cl)cc1NC(=O)c1cc(I)cc(I)c1O` (stereo not given), for which the Potency result is “inactive”.
Still for that read-out and setting: with `O=C(c1ccccc1)C1(O)CCCCC1` the entry was “inactive”.

Source of the values: PubChem BioAssay (Tox21).
